# Data: PMC7862700, “An all-to-all approach to the identification of sequence-specific readers for epigenetic DNA modifications on cytosine”
# Tests used:
# Assay in all cases: DAPPL (digital affinity profiling via proximity ligation, sequencing); 10 mM Tris-HCl pH 7.5, 50 mM NaCl, 1 mM DTT, 4% glycerol, room temperature, 30 min; GST-TFs on glutathione beads, 16-mer random dsDNA library, 0.1% formaldehyde crosslink after washing; high values mean tight binding
# Conditions in all cases: protein: recombinant; tags: N-terminal GST; dsDNA, one strand shown
# FLI1 = molecular target: T1, FLI1 (Homo sapiens, UniProt Q01543 1-452)
# T1 sequence: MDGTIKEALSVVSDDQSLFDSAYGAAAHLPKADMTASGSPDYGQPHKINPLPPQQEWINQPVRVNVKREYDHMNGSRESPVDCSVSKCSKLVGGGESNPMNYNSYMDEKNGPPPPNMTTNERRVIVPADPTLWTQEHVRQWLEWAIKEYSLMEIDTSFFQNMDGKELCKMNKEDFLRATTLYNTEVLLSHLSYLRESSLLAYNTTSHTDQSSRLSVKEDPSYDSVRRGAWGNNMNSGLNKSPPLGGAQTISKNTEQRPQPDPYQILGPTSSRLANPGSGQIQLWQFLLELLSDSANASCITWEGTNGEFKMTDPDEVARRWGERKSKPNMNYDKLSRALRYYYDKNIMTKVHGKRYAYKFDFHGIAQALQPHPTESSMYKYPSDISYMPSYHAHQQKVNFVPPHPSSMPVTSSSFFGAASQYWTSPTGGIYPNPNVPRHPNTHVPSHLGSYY
# Procedure, shortened: (§1)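 Human transcription factors fused to GST were expressed in yeast, captured on glutathione beads, given DNA barcodes and pooled with a GST-only negative control. Pools were incubated with 200 nmole of a 16-mer random double-stranded DNA library in Tris/NaCl/DTT/glycerol buffer at room temperature for 30 min. They were then washed, crosslinked with 0.1% formaldehyde, proximity-ligated (BsaI/T4 ligase, 1 h, 37 °C), PCR-amplified and sequenced on an Illumina NextSeq500. Binding signal is each 6-mer's read frequency for a factor divided by its frequency for the GST control.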
# ELK1 = molecular target: T2, ELK1 (Homo sapiens, UniProt P19419 1-428)
# T2 sequence: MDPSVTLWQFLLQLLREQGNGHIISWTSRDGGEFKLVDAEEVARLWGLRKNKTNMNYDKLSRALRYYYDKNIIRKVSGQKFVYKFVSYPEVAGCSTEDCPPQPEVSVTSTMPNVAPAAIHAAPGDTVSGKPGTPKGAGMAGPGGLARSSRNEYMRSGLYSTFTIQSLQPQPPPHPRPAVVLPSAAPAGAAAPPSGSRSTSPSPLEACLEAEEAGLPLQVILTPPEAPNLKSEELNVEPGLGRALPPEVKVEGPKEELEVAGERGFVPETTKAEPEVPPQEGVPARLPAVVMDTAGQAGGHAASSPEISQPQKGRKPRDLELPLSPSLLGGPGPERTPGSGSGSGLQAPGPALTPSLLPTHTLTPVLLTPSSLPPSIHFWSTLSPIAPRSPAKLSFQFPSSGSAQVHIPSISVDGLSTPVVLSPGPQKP
# Procedure, shortened: as §1
# GABPA = molecular target: T3, GABPA (Homo sapiens, UniProt Q06546 1-454)
# T3 sequence: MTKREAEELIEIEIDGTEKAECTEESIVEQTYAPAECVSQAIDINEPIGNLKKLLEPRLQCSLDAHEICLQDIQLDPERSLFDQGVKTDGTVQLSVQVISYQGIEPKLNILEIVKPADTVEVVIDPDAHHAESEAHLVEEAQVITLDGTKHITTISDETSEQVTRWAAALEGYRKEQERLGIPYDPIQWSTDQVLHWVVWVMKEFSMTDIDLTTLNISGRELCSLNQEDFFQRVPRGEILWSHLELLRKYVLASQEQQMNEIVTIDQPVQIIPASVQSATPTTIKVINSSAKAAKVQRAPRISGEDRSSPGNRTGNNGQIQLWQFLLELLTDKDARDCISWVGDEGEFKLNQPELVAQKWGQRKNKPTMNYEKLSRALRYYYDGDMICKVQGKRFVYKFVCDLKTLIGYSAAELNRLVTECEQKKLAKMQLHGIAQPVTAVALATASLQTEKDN
# Procedure, shortened: as §1
# ERG = molecular target: T4, ERG (Homo sapiens, UniProt P11308 1-479)
# T4 sequence: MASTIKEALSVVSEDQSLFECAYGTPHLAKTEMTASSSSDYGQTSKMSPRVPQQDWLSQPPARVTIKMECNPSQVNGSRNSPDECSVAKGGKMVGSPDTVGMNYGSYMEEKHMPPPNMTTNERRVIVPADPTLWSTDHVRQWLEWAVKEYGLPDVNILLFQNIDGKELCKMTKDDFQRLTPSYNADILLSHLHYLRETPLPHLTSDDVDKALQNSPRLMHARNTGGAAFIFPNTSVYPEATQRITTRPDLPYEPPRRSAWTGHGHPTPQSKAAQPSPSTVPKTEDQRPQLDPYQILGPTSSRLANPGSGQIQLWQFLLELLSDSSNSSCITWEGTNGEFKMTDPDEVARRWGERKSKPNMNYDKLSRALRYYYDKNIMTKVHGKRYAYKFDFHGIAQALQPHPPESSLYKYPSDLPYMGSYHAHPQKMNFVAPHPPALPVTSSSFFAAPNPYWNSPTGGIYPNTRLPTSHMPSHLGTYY
# Procedure, shortened: as §1
# ELF1 = ELF1 (Homo sapiens, UniProt P32519 1-619)
# Chain of ELF1 (P32519 whole entry): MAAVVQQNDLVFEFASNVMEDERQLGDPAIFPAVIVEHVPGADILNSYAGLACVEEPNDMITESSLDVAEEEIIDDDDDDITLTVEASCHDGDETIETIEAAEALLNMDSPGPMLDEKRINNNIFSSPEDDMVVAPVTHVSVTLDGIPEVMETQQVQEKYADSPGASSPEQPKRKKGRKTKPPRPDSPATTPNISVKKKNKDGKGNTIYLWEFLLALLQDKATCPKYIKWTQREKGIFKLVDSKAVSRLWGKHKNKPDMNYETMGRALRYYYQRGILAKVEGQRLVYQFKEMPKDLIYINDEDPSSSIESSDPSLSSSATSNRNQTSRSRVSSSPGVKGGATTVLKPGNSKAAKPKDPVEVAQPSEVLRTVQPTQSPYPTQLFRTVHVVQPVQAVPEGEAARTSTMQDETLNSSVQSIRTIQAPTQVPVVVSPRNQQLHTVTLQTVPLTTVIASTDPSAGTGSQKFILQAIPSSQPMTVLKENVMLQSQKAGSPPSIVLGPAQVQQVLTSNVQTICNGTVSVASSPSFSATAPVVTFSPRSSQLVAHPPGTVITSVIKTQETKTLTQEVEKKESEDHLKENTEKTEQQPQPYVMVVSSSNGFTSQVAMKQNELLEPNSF
# Procedure, shortened: as §1
# EHF = molecular target: T5, EHF (Homo sapiens, UniProt Q9NZC4 1-300)
# T5 sequence: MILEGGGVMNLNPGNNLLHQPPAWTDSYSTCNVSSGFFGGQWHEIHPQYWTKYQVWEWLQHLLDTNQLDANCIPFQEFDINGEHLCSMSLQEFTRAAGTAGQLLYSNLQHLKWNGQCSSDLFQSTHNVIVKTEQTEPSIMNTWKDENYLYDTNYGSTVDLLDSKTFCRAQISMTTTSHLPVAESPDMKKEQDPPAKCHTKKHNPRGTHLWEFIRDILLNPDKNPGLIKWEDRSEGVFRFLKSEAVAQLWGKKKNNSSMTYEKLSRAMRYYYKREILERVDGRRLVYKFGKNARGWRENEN
# Procedure, shortened: as §1
# SPIB = SPIB (Homo sapiens, UniProt Q01892 1-262)
# Chain of SPIB (Q01892 whole entry): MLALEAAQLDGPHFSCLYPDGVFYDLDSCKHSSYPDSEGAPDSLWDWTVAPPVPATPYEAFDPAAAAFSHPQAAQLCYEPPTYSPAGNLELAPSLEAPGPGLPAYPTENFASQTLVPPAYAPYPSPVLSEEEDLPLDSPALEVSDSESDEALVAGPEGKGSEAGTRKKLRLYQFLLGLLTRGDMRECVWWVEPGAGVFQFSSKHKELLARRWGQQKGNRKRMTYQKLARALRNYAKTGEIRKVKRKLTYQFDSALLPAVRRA
# Procedure, shortened: as §1
# ELK3 = molecular target: T6, ELK3 (Homo sapiens, UniProt P41970 1-407)
# T6 sequence: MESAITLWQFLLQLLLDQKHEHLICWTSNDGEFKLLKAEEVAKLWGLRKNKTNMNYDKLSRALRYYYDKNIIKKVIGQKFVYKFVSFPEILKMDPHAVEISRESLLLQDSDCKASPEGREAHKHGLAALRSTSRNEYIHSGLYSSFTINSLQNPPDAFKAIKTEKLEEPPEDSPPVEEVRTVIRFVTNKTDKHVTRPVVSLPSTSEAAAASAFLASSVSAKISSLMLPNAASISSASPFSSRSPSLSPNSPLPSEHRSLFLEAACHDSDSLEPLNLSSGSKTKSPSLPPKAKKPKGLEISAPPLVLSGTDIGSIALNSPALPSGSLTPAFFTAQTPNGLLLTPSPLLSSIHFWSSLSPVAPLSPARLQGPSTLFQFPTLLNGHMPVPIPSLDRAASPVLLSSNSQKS
# Procedure, shortened: as §1
# SPIC = molecular target: T7, SPIC (Homo sapiens, UniProt Q8N5J4 1-248)
# T7 sequence: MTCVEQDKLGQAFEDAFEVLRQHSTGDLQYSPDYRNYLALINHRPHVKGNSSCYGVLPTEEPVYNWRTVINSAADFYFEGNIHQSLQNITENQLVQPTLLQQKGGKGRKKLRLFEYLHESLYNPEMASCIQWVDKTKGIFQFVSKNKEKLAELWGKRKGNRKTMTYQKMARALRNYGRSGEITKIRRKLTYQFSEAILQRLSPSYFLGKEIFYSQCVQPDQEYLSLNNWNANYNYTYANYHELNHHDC
# Procedure, shortened: as §1
# ELF4 = ELF4 (Homo sapiens, UniProt Q99607 1-663)
# Chain of ELF4 (Q99607 whole entry): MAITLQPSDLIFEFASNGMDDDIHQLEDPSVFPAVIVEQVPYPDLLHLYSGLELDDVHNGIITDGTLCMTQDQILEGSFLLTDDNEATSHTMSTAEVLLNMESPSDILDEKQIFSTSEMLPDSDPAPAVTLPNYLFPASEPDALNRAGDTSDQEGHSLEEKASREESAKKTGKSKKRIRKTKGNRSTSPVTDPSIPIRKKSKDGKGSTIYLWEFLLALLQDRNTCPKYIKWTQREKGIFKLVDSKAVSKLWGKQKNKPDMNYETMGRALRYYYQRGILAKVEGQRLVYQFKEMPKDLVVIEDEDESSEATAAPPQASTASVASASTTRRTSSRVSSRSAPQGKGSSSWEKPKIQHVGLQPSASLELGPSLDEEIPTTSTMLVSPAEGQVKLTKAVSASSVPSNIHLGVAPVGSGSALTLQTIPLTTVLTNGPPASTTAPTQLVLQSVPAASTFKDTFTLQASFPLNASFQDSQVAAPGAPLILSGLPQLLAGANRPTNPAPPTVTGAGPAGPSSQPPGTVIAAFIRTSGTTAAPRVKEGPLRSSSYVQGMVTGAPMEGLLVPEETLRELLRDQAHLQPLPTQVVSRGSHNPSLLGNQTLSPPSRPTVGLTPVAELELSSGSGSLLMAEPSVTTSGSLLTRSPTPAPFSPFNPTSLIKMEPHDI
# Procedure, shortened: as §1
# ELK4 = molecular target: T8, ELK4 (Homo sapiens, UniProt P28324-2 1-405)
# T8 sequence: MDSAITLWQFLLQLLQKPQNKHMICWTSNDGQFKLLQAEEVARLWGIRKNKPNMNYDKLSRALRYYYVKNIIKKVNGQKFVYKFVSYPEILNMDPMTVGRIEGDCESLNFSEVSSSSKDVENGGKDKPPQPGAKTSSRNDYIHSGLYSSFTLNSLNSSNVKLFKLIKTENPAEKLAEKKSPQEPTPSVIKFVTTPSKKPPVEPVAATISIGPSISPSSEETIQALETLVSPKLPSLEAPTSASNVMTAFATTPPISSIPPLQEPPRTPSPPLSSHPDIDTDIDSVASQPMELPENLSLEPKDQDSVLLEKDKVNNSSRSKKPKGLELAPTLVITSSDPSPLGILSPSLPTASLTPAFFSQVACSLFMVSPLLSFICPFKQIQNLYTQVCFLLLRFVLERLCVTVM
# Procedure, shortened: as §1
# ETV2 = molecular target: T9, ETV2 (Homo sapiens, UniProt O00321 1-342)
# T9 sequence: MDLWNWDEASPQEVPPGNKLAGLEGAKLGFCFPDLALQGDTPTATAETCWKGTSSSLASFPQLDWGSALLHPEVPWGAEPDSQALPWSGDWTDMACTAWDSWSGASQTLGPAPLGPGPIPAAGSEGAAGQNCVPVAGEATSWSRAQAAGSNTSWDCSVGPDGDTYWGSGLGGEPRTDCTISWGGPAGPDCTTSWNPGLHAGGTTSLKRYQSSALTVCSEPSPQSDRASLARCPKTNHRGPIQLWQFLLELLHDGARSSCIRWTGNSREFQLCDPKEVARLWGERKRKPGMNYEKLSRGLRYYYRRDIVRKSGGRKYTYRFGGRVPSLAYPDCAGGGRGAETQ
# Procedure, shortened: as §1
# ETV1 = ETV1 (Homo sapiens, UniProt P50549 1-477)
# Chain of ETV1 (P50549 whole entry): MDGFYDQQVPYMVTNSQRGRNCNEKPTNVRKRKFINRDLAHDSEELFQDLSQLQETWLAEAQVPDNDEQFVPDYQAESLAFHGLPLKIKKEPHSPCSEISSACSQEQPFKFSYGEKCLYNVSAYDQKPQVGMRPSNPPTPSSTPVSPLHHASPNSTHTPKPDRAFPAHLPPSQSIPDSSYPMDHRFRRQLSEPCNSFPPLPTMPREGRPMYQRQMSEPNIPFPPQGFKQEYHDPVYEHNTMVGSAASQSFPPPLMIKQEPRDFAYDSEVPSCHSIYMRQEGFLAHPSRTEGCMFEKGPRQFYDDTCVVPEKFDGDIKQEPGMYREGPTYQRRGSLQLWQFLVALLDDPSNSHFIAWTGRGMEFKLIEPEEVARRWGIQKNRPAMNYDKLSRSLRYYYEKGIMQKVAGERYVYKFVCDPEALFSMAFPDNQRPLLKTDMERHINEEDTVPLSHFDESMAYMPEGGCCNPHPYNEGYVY
# Procedure, shortened: as §1
# ERF = molecular target: T10, ERF (Homo sapiens, UniProt P50548 1-548)
# T10 sequence: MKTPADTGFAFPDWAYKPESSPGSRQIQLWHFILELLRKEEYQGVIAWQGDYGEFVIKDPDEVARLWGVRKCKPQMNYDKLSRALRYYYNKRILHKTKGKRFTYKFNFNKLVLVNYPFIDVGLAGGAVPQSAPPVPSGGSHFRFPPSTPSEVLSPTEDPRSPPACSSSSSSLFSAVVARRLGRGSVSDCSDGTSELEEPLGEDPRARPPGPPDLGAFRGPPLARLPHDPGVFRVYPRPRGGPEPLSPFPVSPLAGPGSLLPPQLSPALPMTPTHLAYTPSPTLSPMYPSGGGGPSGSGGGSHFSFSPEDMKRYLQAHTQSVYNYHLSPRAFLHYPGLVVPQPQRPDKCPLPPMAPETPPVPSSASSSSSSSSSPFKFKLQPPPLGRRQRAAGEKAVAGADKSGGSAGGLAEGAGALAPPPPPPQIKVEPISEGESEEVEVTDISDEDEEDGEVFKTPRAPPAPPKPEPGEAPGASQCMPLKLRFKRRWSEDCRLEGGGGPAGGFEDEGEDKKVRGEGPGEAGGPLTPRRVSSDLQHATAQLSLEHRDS
# Procedure, shortened: as §1
# ETV7 = molecular target: T11, ETV7 (Homo sapiens, UniProt Q9Y603 1-341)
# T11 sequence: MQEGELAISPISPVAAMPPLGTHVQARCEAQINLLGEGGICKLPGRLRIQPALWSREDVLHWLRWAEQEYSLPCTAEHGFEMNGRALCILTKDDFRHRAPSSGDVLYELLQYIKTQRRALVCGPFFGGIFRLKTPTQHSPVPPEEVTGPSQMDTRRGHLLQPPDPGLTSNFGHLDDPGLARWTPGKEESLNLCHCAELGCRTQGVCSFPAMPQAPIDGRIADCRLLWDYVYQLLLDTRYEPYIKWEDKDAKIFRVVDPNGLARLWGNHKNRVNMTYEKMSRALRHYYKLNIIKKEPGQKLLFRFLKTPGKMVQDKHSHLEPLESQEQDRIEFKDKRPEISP
# Procedure, shortened: as §1
# ETV3 = molecular target: T12, ETV3 (Homo sapiens, UniProt P41162-2 1-143)
# T12 sequence: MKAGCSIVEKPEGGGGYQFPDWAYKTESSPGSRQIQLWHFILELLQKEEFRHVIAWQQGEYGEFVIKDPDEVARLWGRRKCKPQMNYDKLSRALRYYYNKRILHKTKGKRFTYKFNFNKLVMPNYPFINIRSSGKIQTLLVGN
# Procedure, shortened: as §1
# ETV6 = ETV6 (Homo sapiens, UniProt P41212 1-452)
# Chain of ETV6 (P41212 whole entry): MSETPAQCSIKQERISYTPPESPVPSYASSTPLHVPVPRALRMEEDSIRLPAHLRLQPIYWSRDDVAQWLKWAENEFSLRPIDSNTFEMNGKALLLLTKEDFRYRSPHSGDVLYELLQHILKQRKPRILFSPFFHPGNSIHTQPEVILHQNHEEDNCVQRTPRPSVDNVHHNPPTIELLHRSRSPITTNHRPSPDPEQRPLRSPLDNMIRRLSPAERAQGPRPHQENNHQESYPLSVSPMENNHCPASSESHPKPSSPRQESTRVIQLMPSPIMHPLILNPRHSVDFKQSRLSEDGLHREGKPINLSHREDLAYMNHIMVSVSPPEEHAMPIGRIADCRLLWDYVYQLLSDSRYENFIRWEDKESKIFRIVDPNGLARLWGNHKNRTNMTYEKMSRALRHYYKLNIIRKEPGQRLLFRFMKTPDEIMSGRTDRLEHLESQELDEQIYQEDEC
# Procedure, shortened: as §1
Sequence,binding signal (FLI1),binding signal (ELK1),binding signal (GABPA),binding signal (ERG),binding signal (ELF1),binding signal (EHF),binding signal (SPIB),binding signal (ELK3),binding signal (SPIC),binding signal (ELF4),binding signal (ELK4),binding signal (ETV2),binding signal (ETV1),binding signal (ERF),binding signal (ETV7),binding signal (ETV3),binding signal (ETV6)
ACCACG,"1.14 fold enrichment (6-mer frequency, TF over GST control)","1.16 fold enrichment (6-mer frequency, TF over GST control)","1.09 fold enrichment (6-mer frequency, TF over GST control)","1.06 fold enrichment (6-mer frequency, TF over GST control)","1.18 fold enrichment (6-mer frequency, TF over GST control)","1.04 fold enrichment (6-mer frequency, TF over GST control)","1.04 fold enrichment (6-mer frequency, TF over GST control)","1.08 fold enrichment (6-mer frequency, TF over GST control)","1.08 fold enrichment (6-mer frequency, TF over GST control)","1.05 fold enrichment (6-mer frequency, TF over GST control)","1.11 fold enrichment (6-mer frequency, TF over GST control)","1.09 fold enrichment (6-mer frequency, TF over GST control)","1.05 fold enrichment (6-mer frequency, TF over GST control)","1.03 fold enrichment (6-mer frequency, TF over GST control)","1.04 fold enrichment (6-mer frequency, TF over GST control)","1.04 fold enrichment (6-mer frequency, TF over GST control)","1.02 fold enrichment (6-mer frequency, TF over GST control)"
ATTCGG,"1.01 fold enrichment (6-mer frequency, TF over GST control)",,,,,,,,"1.04 fold enrichment (6-mer frequency, TF over GST control)",,,,,,,"1.02 fold enrichment (6-mer frequency, TF over GST control)",
